The source of these data is PubChem BioAssay (EPA / NIEHS).

Activity calls are given as the source filed them. How the source made its calls: active means hit-call score of the fitted dose curve at least 0.9, where 1 is the maximum; inactive means score below 0.9.

Assay [1] in a line: ATG_GRE_CIS: Attagene CIS-FACTORIAL HepG2 Assay for human Glucocorticoid Response Elements (GRE) (AID 2282947). Particulars: HepG2 GRE cis-reporter, Attagene multiplex mRNA; actives raise or lower the signal. The procedure, abridged: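 Transiently transfected HepG2 cells carrying GRE cis-reporter units (endogenous TF activity) dosed 24 h; reporter mRNA quantified by RT-PCR, 6-FAM labelling, HpaI digestion and capillary electrophoresis. Bidirectional fit versus DMSO baseline.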

Assay [2] can be described thus: ATG_ISRE_CIS: Attagene CIS-FACTORIAL HepG2 Assay for human Interferon Regulatory Factor 1 (IRF1) binding to an Interferon-Stimulated Response Element (ISRE) (AID 2282948). Particulars: HepG2 ISRE cis-reporter (Attagene), mRNA transcription readout; actives raise or lower the signal. The procedure, abridged:
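Cell-based cis-reporter assay; HepG2; 24 h exposure; reporter mRNA by RT-PCR plus capillary electrophoresis fluorescence; activity in either direction scored relative to DMSO.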

A short description of assay [3]: ATG_M_32_CIS: Attagene CIS-FACTORIAL HepG2 Assay for M32 Transcription Factor (Internal Marker) (AID 2282949).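 Further: background control marker of the multiplexed CIS panel rather than a real target.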 As to conditions: HepG2 Attagene cis-factorial M32 reporter, mRNA; actives raise or lower the signal. The procedure, abridged:
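Fluorescent capillary electrophoresis peaks of HpaI-digested, FAM-labelled RT-PCR reporter products give the signal. Source: transiently transfected human liver HepG2 cells, 24 h after chemical dosing; bidirectional fitting against DMSO.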

A short description of assay [4]: ATG_M_06_CIS: Attagene CIS-FACTORIAL HepG2 Assay for M06 Transcription Factor (Internal Marker) (AID 2282950). As to conditions: HepG2 Attagene CIS-FACTORIAL M06 internal marker reporter; actives raise or lower the signal. The procedure, abridged:
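HepG2 cells transiently transfected with cis-regulated multiple reporter transcription units were exposed to chemical for 24 h; reporter mRNA was quantified by RT-PCR, 6-FAM primer labelling, HpaI digestion and capillary electrophoresis, fitted bidirectionally against DMSO.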

Assay [5] concerns the target Hypoxia-inducible factor 1-alpha (Homo sapiens) (UniProt Q16665). The experiment in a line: ATG_HIF1a_CIS: Attagene CIS-FACTORIAL HepG2 Assay for human Hypoxia Inducible Factor 1 (HIF1A) (AID 2282951). As to conditions: HepG2 Attagene cis-factorial HIF1a reporter transcription; actives raise or lower the signal. The procedure, abridged:
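Dosed 24 h, transfected HepG2 cells yielded total RNA whose reporter transcripts were RT-PCR-amplified and sized by capillary electrophoresis using fluorescent labelling; DMSO defined baseline, with gain and loss of signal both fitted.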

Assay [6] addresses Hepatocyte nuclear factor 6 (Homo sapiens) (UniProt Q9UBC0). The assay is described as follows: ATG_HNF6_CIS: Attagene CIS-FACTORIAL HepG2 Assay for human Hepatocyte Nuclear Factor 6 (HNF6) (AID 2282952). Particulars: HepG2 Attagene cis-factorial HNF6 reporter transcription; actives raise or lower the signal. The procedure, abridged: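 HepG2 cells transiently transfected with cis-element-driven multiple reporter transcription units, dosed 24 h; reporter mRNA quantified by RT-PCR, FAM primer extension, HpaI digestion and capillary electrophoresis; bidirectional fit versus DMSO baseline.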

Assay [7] has as its target Heat shock factor protein 1 (Homo sapiens) (UniProt Q00613). The experiment in a line: ATG_HSE_CIS: Attagene CIS-FACTORIAL HepG2 Assay for human Heat Shock Transcription Factor 1 (HSE) (AID 2282953). Particulars: HepG2 HSE cis-reporter, Attagene RNA transcription; actives raise or lower the signal. The procedure, abridged:
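HepG2 cells transiently transfected with multiple reporter transcription units under cis-regulatory promoter control, measuring endogenous transcription factor activity. After 24 h chemical exposure, reporter mRNA quantified by RT-PCR, fluorescent labelling, HpaI digestion and capillary electrophoresis; bidirectional fit versus DMSO.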

Assay [8] can be described thus: ATG_MRE_CIS: Attagene CIS-FACTORIAL HepG2 Assay for human Metal Responsive Element (MRE) (AID 2282954). Particulars: HepG2 MRE cis-reporter transcription, Attagene multiplex; actives raise or lower the signal. The procedure, abridged: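 HepG2 cells transiently transfected with cis-element-driven reporter units; mRNA measured 24 h after dosing. Reporter transcripts quantified by RT-PCR, FAM labelling, HpaI digestion and capillary electrophoresis; bidirectional fit versus DMSO.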

The nature of assay [9]: ATG_PBREM_CIS: Attagene CIS-FACTORIAL HepG2 Assay for human Phenobarbital-responsive Enhancer Module (PBREM) (AID 2282955). As to conditions: HepG2 PBREM cis-reporter, Attagene multiplexed transcription; actives raise or lower the signal. The procedure, abridged: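 Transfected liver-derived HepG2 cells exposed 24 h; PBREM reporter transcript quantified via RT-PCR and capillary electrophoresis, with activity in either direction referenced to DMSO.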

Chain of Hepatocyte nuclear factor 6 (Homo sapiens) (Q9UBC0 whole entry, looked up): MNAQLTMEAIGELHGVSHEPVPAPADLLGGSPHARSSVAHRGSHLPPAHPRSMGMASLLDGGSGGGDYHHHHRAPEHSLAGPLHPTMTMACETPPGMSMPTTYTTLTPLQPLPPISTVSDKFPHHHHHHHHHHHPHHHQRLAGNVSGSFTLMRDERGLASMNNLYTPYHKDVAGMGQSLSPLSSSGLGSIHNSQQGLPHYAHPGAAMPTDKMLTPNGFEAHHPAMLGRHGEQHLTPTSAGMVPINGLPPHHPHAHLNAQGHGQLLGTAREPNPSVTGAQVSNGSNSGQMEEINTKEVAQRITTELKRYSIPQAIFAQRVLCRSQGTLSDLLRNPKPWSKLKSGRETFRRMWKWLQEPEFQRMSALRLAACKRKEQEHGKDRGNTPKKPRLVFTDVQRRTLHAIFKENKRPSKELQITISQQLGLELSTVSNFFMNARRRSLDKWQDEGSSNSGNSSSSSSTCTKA
Chain of Heat shock factor protein 1 (Homo sapiens) (Q00613 whole entry, looked up): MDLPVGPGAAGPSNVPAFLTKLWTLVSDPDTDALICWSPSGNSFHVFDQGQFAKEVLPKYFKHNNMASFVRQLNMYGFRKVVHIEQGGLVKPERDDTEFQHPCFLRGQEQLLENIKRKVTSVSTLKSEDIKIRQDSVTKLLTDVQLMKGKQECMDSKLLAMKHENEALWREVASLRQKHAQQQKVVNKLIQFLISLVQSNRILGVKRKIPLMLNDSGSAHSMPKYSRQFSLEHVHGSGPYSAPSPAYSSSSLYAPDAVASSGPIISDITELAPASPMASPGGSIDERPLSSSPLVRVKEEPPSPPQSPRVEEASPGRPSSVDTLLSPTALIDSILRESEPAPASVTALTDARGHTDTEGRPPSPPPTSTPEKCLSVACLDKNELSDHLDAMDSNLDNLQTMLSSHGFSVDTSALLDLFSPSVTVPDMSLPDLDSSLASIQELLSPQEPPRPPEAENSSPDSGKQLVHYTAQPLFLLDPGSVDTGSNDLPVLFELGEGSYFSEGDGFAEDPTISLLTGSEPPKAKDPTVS
Chain of Hypoxia-inducible factor 1-alpha (Homo sapiens) (Q16665 whole entry, looked up): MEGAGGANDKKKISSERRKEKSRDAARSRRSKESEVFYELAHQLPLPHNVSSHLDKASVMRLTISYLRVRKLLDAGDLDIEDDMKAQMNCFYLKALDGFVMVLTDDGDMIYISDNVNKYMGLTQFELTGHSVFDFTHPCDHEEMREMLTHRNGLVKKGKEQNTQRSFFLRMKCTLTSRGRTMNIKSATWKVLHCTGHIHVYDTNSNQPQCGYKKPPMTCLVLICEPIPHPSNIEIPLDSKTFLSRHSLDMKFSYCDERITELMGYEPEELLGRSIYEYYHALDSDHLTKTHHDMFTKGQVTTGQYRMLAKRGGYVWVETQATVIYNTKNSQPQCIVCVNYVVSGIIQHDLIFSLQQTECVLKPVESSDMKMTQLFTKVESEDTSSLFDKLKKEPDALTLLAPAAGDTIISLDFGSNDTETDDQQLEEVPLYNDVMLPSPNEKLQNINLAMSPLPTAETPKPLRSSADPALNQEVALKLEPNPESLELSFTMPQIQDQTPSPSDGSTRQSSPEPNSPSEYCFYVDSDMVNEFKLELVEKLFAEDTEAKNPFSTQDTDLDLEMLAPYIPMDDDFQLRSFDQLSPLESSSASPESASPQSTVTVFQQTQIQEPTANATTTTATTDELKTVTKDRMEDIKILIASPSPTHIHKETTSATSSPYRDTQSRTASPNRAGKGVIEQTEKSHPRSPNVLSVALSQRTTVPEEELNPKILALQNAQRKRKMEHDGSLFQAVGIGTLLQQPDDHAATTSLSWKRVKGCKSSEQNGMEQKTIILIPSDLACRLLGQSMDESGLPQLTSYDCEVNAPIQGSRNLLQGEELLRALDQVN

On to `Cc1ccc(O)c(C(C)(C)C)c1`, for which the AC50 (commonly the concentration giving half of the maximal activity seen) in assay [1] is 100 µM (active); in [6], 156 µM (active); in assay [8], 146 µM (active). In addition, the call in assay [2], in [3], in [4], in assay [5], in [7] and in assay [9] was inactive.
With `CC(=O)Nc1ccc(CC(=O)O)cc1`, the molecule was called inactive in assay [1], in assay [2], in assay [3], in [4], in [5] and in [6]. In addition, the call in [7], in assay [8] and in assay [9] was inactive.
Take `Cc1ccc(C(=O)c2cc(O)c(O)c([N+](=O)[O-])c2)cc1`: the molecule was classed as inactive in [1], in [2], in [3], in [4], in assay [6] and in [7]. Further, the result in assay [9] was inactive. Also, the figures for the AC50 in assay [5] and in assay [8] were 27.4 µM (active) and 130 µM (active), respectively.
Regarding `CCCCCCCCCCCCN`, the call in [1], in assay [2], in [3], in [4], in assay [5] and in [6] was inactive. Besides, the call in assay [8] was inactive.
Turning to `[Ca+2]`, the molecule was classed as inactive in assay [1], in [2], in assay [3], in assay [4], in [5] and in assay [6]. Further, the molecule was called inactive in [7] and in assay [8].
As to `O=C(O)c1ccc(C(=O)O)cc1`, the molecule was classed as inactive in [1], in assay [2], in [3], in assay [4], in assay [5] and in assay [6]. The molecule was classed as inactive in assay [7], in assay [8] and in assay [9].
Consider `C=CC[N+](C)(C)CC=C`, for which the outcome in [1], in [2], in assay [3], in assay [4], in [5] and in assay [6] was inactive. Further, the molecule was classed as inactive in [8].
Turning to `CCC(C)(O)CCC=C(C)C` (stereo not given), the molecule was classed as inactive in assay [1], in assay [2], in [3], in [4], in assay [5] and in assay [6]. Moreover, the molecule was classed as inactive in assay [7] and in assay [8].
For the molecule `COC(=O)OC`, the molecule was classed as inactive in assay [1], in [2], in [3], in [4], in assay [5] and in assay [6]. The molecule was called inactive in assay [7], in assay [8] and in assay [9].
For `COCCCOc1ccnc(CS(=O)c2nc3ccccc3[nH]2)c1C` (stereo not given), the molecule was called inactive in assay [1], in assay [2], in assay [3], in assay [4], in assay [5] and in [6]. Besides, in assay [8], the AC50 is 106 µM (active).
For `Nc1cccc(S(=O)(=O)c2cccc(N)c2)c1`, the molecule was called inactive in assay [1], in [2], in assay [3], in [4], in [5] and in assay [6]. Further, the molecule was called inactive in assay [7], in assay [8] and in assay [9].
`CC(=O)OCCOC(C)=O`: the call in assay [1], in assay [2], in assay [3], in assay [4], in assay [5] and in assay [6] was inactive. Further, the outcome in assay [7] and in [8] was inactive.
As for `C=CCOc1nc(OCC=C)nc(OCC=C)n1`, the call in [1], in [2], in assay [3], in assay [4], in assay [5] and in assay [6] was inactive. For the same molecule, the molecule was called inactive in assay [7] and in assay [8].
Consider `CCCCCC(=O)OCCc1ccccc1`, for which the molecule was called inactive in [1], in assay [2], in assay [3], in [4], in assay [5] and in assay [6]. The result in assay [7], in assay [8] and in assay [9] was inactive.
Consider `CC1(C)[C@H](C(=O)OCc2cccc(Oc3ccccc3)c2)[C@@H]1C=C(Cl)Cl`, for which the result in assay [1], in assay [2], in [3], in assay [4], in assay [5] and in [6] was inactive. The outcome in [8] and in [9] was inactive.
Consider `CC(O)C(C)O` (stereo not given), for which the call in assay [1], in assay [2], in [3], in assay [4], in [5] and in assay [6] was inactive. In addition, the outcome in assay [7], in assay [8] and in assay [9] was inactive.
Consider `Cc1ccc(C(C)C)cc1O`, for which the result in assay [1], in assay [2], in assay [3], in [4], in assay [5] and in [6] was inactive. Moreover, the result in assay [7] and in [8] was inactive.
For the molecule `CCCCC[Si](OCC)(OCC)OCC`, the molecule was classed as inactive in assay [1], in [2], in assay [3], in assay [4], in assay [5] and in [6]. Moreover, the outcome in assay [7] and in assay [8] was inactive.
Turning to `C=CC(=O)OCC(O)COc1ccccc1` (stereo not given), the AC50 in [1] was 67.3 µM (active); in assay [2], 27.4 µM (active); in [7], 134 µM (active). The call in assay [3], in assay [4], in assay [5], in [6], in [8] and in [9] was inactive.
`C=COCCOCCOCCOC=C`: the molecule was called inactive in [1], in assay [2], in [3], in [4], in assay [5] and in assay [6]. Further, the outcome in assay [7], in assay [8] and in assay [9] was inactive.
As to `CCCCCCCCCCCCCCCC(=O)O`, the outcome in assay [1], in assay [2], in [3], in [4], in assay [5] and in assay [6] was inactive. The molecule was classed as inactive in assay [7], in assay [8] and in assay [9].
Turning to `O=[N+]([O-])c1ccc(C=Cc2ccc([N+](=O)[O-])cc2S(=O)(=O)O)c(S(=O)(=O)O)c1`, the outcome in assay [1], in [2], in assay [3], in assay [4], in assay [5] and in assay [6] was inactive. The molecule was classed as inactive in assay [8].
For `CC(C)CCCCCCCOC(=O)c1ccc(C(=O)OCCCCCCCC(C)C)c(C(=O)OCCCCCCCC(C)C)c1`, the call in assay [1], in assay [2], in [3], in assay [4], in [5] and in assay [6] was inactive. In addition, the result in assay [7] and in assay [8] was inactive.
In the case of `CCCCCCCCCC=O`, the call in [1], in [2], in assay [3], in assay [4], in assay [6] and in assay [7] was inactive. The call in assay [8] was inactive. In addition, in assay [5], the AC50 was 19.8 µM (active).
Regarding `C=CC(C)(CCC=C(C)C)OC=O` (stereo not given), the call in assay [1], in assay [2], in assay [3], in assay [4], in [5] and in [6] was inactive. Further, the molecule was classed as inactive in assay [8] and in assay [9].
Turning to `COc1ccc(Cl)cc1C`, the molecule was called inactive in assay [1], in assay [2], in [3], in assay [4], in assay [5] and in assay [6]. In addition, the molecule was classed as inactive in assay [7] and in assay [8].
